Here are results for eight molecules from PubChem BioAssay (Tox21).

SMILES strings stand for the structures. Results filed as inconclusive are left out. Active and inactive are the calls of the source. Unless noted, the call rests on the fitted dose curve; in most records, active means well fitted curve in the direction sought with a large enough effect in the repeat runs; inconclusive means weak or mixed curves; inactive means no such curve, though single readings can be large; an effect the other way counts as inactive or inconclusive.

A short description of experiment [1]: qHTS RealTime-Glo MT Cell Viability Assay in HEK293 cells - 0 hour (AID 1224880). Further: top concentration of the series differs between compounds; nearly all actives have a fitted effect of over 45% in size. Put shortly: (§1)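 Kinetic, non-lysing viability readout. Seed HEK293 (600/well) with reagent, incubate 5 h at 37 C/5% CO2, pin 23 nL compound in DMSO, incubate at 37 C, read luminescence at 0, 8, 16, 24, 32, 40 h.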
(In general: Quantitative high-throughput screening tests each substance at several concentrations.)

A short description of experiment [2]: A CellTox Green Cytotoxicity Assay to monitor cytotoxicity in HEK293 cells - 32 hour (AID 1224881). Further: nearly all actives have a fitted effect of over 40% in size. The essentials: (§2)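 Real-time, in one plate: 600 HEK293 cells/well with dead-cell DNA dye, pinned compound after 5 h, 37 C incubation over 40 h; viable cells give no appreciable fluorescence.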
Experiment [3] can be described thus: A CellTox Green Cytotoxicity Assay to monitor cytotoxicity in HepG2 cells - 0 hour (AID 1224882). Further: nearly all actives have a fitted effect of over 35% in size. The essentials:
(§3)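 Cytotoxicity was tracked as dead-cell DNA fluorescence in HepG2 cells treated with test compounds at 37 C; each time-point value comes from one kinetic series spanning 0, 8, 16, 24, 32 and 40 h.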

Experiment [4] is described as follows: A CellTox Green Cytotoxicity Assay to monitor cytotoxicity in HepG2 cells - 32 hour (AID 1224883). Further: nearly all actives have a fitted effect of over 50% in size. Put shortly: as §3
The nature of experiment [5]: A CellTox Green Cytotoxicity Assay to monitor cytotoxicity in HEK293 cells - 8 hour (AID 1224884). Further: nearly all actives have a fitted effect of over 35% in size. The essentials:
as §2

Experiment [6] is described as follows: qHTS RealTime-Glo MT Cell Viability Assay in HepG2 cells - 16 hour (AID 1224885). Further: nearly all actives have a fitted effect of over 50% in size. Put shortly: (§4)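 Luminescence read-out: viable HepG2 cells reduce a prosubstrate to a NanoLuc substrate, giving a signal proportional to live cell number. Reads taken at 0, 8, 16, 24, 32 and 40 h of compound exposure at 37 C.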
Experiment [7] can be described thus: qHTS RealTime-Glo MT Cell Viability Assay in HEK293 cells - 8 hour (AID 1224887). Further: top concentration of the series differs between compounds; nearly all actives have a fitted effect of over 50% in size. The essentials:
as §1

A short description of experiment [8]: A CellTox Green Cytotoxicity Assay to monitor cytotoxicity in HEK293 cells - 16 hour (AID 1224888). Further: nearly all actives have a fitted effect of over 35% in size. The essentials: as §2
Experiment [9] can be described thus: qHTS RealTime-Glo MT Cell Viability Assay in HepG2 cells - 0 hour (AID 1224889). Further: nearly all actives have a fitted effect of over 50% in size. Put shortly: as §4
The nature of experiment [10]: A CellTox Green Cytotoxicity Assay to monitor cytotoxicity in HepG2 cells - 8 hour (AID 1224890). Further: nearly all actives have a fitted effect of over 45% in size. Put shortly: as §3
A short description of experiment [11]: qHTS assay to identify small molecule antagonists of the estrogen receptor alpha (ER-alpha) signaling pathway using the BG1 cell line in the presence of 0.1 nM 17-beta-estradiol - cell viability counter screen (AID 1259241). Further: nearly all actives have a fitted effect of over 40% in size. Further: potency means the concentration at half of the fitted maximal effect. Put shortly: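 Measures cytotoxicity alongside the ER-alpha antagonist readout: VM7Luc4E2 cells, charcoal-stripped serum, 0.1 nM 17beta-estradiol final, 22 hr compound incubation at 37C, CellTiter-Fluor fluorescence.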

A short description of experiment [12]: qHTS assay to identify small molecule antagonists of the androgen receptor (AR) signaling pathway using the MDA cell line in the presence of 0.5 nM R1881 - cell viability counter screen (AID 1259242). Further: nearly all actives have a fitted effect of over 45% in size. The essentials:
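Cells seeded at 3,000/well and allowed 5 hr at 37C, 0% CO2 before compound transfer and R1881 (0.5 nM final) addition; 16 hr later, live-cell protease fluorescence indicated cytotoxicity.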

The target in experiment [13] is Estrogen receptor (Homo sapiens) (UniProt P03372). The experiment is described as follows: qHTS assay to identify small molecule antagonists of the estrogen receptor alpha (ER-alpha) signaling pathway using the BG1 cell line in the presence of 0.1 nM 17-beta-estradiol (AID 1259244). Further: nearly all actives have a fitted effect of over 50% in size. The essentials: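 Luciferase signal from VM7Luc4E2 ERE-reporter cells, co-dosed with test compound and 0.1 nM final 17beta-estradiol for 22 h, read with ONE-Glo.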
Estrogen receptor (Homo sapiens), sequence (P03372 whole entry, looked up): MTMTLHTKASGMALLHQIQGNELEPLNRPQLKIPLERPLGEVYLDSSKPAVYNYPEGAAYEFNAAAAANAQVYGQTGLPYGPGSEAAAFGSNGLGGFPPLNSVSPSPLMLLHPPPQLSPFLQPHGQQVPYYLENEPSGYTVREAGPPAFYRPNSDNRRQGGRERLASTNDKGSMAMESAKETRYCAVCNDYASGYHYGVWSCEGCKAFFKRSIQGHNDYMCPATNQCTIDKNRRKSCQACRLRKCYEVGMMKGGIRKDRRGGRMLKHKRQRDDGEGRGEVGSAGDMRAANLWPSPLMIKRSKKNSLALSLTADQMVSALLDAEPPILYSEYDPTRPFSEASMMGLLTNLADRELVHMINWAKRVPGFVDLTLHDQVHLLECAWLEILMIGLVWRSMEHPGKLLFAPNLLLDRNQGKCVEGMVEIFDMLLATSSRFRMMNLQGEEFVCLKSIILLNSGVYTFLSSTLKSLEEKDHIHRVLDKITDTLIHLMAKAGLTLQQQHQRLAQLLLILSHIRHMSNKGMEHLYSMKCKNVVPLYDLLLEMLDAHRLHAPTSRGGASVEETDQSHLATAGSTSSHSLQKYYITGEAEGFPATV

Experiment [14] is described as follows: qHTS assay to identify small molecule HDAC inhibitors - cell viability counter screen (AID 1259365). Put shortly:
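Following a 2hr exposure of overnight-plated wild-type HCT-116 cells to DMSO-delivered compounds, CellTiter-Glo was added and luminescence recorded after 30min at room temperature.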

The nature of experiment [15]: qHTS assay to identify small molecule agonists of the sonic hedgehog signaling (Shh) pathway - cell viability counter screen (AID 1259366). Further: nearly all actives have a fitted effect of over 50% in size. Further: potency means the concentration at half of the fitted maximal effect. Put shortly:
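After a 4hr attachment at 37C, NIH/3T3 cells bearing an integrated Gli1-driven luciferase reporter were dosed with compounds. Treatment lasted 24hr, with the final hour including CellTiter-Fluor for a fluorescence viability measurement.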

Experiment [16] in a line: qHTS assay to identify small molecule antagonists of the sonic hedgehog signaling (Shh) pathway - cell viability counter screen (AID 1259367). Further: nearly all actives have a fitted effect of over 55% in size. Further: potency means the concentration at half of the fitted maximal effect. The essentials: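 Conditioned medium drove Shh signaling in 3T3 Gli1-Luc cells exposed to compounds at 37C and 5% CO2. Viability was determined from CellTiter-Fluor fluorescence, with reagent incubated 1 hr after 23 hr of treatment.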

A short description of experiment [17]: qHTS assay to identify small molecule HDAC inhibitors (AID 1259364).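 Further: wild-type HCT-116 cells with endogenous class I/II HDAC activity; top concentration of the series differs between compounds; nearly all actives have a fitted effect of over 45% in size.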 The essentials:
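HCT-116 wt cells, 1,500/well, overnight attach. Compounds (DMSO) 2 h, 37 °C. HDAC-Glo I/II, 30 min RT. Luminescence.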

The nature of experiment [18]: qHTS assay to identify small molecule phospholipidosis (PLD) inducers (AID 1259344; active means well fitted curve in the direction sought with a large enough effect; an effect the other way counts as inactive or inconclusive). Put shortly: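 After 4 h attachment on collagen I, HepG2 cells were dosed with compound alongside LipidTOX Red, kept 24 h at 37 C, fixed, and imaged for lamellar phospholipid pits.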
The target of experiment [19] is Androgen receptor (Homo sapiens) (UniProt P10275). Kind of experiment: qHTS assay to identify small molecule antagonists of the androgen receptor (AR) signaling pathway using the MDA cell line in the presence of 0.5 nM R1881 (AID 1259243). Further: nearly all actives have a fitted effect of over 50% in size. The essentials: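 Luminescence from an AR/GR-responsive MMTV-luciferase construct in MDA-kb2 breast carcinoma cells, read 30 min after ONE-Glo, following 16 hr co-treatment with compounds and 0.5 nM R1881.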
Androgen receptor (Homo sapiens), sequence (P10275 whole entry, looked up): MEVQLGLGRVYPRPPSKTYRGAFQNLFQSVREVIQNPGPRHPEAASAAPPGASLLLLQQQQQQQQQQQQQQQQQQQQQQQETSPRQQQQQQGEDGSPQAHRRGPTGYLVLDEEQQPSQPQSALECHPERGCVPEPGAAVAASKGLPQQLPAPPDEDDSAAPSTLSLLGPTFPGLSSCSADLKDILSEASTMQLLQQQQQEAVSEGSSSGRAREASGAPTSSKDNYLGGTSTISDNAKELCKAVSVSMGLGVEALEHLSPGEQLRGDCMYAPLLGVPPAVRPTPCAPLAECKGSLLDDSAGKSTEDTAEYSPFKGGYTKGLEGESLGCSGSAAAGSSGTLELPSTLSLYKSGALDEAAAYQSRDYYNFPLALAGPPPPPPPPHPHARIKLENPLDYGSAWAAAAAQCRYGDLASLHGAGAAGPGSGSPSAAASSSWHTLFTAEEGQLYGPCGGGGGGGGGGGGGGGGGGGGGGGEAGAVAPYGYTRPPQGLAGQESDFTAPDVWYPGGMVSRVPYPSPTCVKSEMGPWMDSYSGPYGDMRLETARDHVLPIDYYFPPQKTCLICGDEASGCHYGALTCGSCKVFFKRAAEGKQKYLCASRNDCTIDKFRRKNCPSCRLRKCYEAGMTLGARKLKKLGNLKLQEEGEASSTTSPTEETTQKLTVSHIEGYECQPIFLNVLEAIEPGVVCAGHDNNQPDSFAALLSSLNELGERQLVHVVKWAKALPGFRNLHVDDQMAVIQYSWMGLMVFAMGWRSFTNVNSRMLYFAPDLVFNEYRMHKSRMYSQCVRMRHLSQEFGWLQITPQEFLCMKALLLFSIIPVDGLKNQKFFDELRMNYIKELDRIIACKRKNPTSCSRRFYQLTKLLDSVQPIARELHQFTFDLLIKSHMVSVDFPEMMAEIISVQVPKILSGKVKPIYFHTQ

Experiment [20] can be described thus: qHTS RealTime-Glo MT Cell Viability Assay in HEK293 cells - 24 hour (AID 1224886). Put shortly: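 Nonlytic real-time viability readout: viable cells convert prosubstrate to NanoLuc substrate, giving luminescence proportional to live cell number. HEK293, 600 cells/well, compound added after 5 h, continuous culture at 37 C.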

Turning to `O=c1[nH][nH]c(=O)c2cc([N+](=O)[O-])ccc12`, the Potency result in [1], in [2], in experiment [3], in experiment [4], in experiment [5] and in experiment [6] was “inactive” each time. Also, the Potency result in [7], in experiment [8], in experiment [9], in experiment [10], in [11] and in experiment [12] was “inactive” throughout. For the same molecule, the Potency result in experiment [13], in experiment [14], in experiment [15] and in experiment [16] was “inactive” throughout.
Consider `COC(CC(C)CCCC(C)(C)O)OC` (stereo not drawn), for which the Potency result in [1], in [2], in experiment [3], in experiment [4], in [5] and in experiment [6] was “inactive” in each case. The Potency entry in experiment [7], in [8], in experiment [9], in experiment [10], in [11] and in experiment [12] was “inactive” each time. For the same molecule, the Potency result in experiment [17], in experiment [14], in experiment [15] and in experiment [16] was “inactive” throughout.
For `CC(=O)N[C@@H](Cc1ccc(O)cc1)C(=O)O`, the Potency entry in experiment [1], in [2], in [3], in [4], in experiment [5] and in experiment [6] was “inactive” throughout. Further, the Potency entry in experiment [7], in experiment [8], in experiment [9], in experiment [10], in experiment [11] and in [12] was “inactive” in each case. The Potency entry in experiment [18], in experiment [17], in experiment [14], in experiment [15] and in experiment [16] was “inactive” in each case.
As for `COC(OC)OC`, the Potency entry in experiment [1], in [2], in [3], in experiment [4], in experiment [5] and in experiment [6] was “inactive” each time. Also, the Potency result in experiment [7], in experiment [8], in [9], in [10], in experiment [11] and in experiment [12] was “inactive” in each case. Further, the Potency entry in experiment [13], in experiment [17], in experiment [14], in [15] and in [16] was “inactive” throughout.
Regarding `C1=CCC2CC=CC2C1` (stereo not drawn), the Potency result in [1], in experiment [2], in [3], in experiment [4], in experiment [5] and in experiment [6] was “inactive” each time. Further, the Potency result in experiment [7], in [8], in experiment [9], in experiment [10], in experiment [11] and in experiment [12] was “inactive” each time. The Potency entry in experiment [19], in experiment [14], in experiment [15] and in [16] was “inactive” each time.
Take `CCN(CC)CCNC(=O)c1cc(Cl)c(N)cc1OC`: the Potency result in experiment [1], in experiment [2], in experiment [3], in experiment [4], in [5] and in experiment [6] was “inactive” throughout. In addition, the Potency result in experiment [20], in experiment [8], in experiment [9], in experiment [10], in experiment [11] and in experiment [12] was “inactive” throughout. In addition, the Potency result in [13], in experiment [18], in experiment [17], in experiment [14], in experiment [15] and in experiment [16] was “inactive” each time.
For `CCCCOC(=O)CCCCC(=O)OCCCC`, the Potency result in experiment [1], in experiment [2], in [3], in experiment [4], in experiment [5] and in [6] was “inactive” in each case. Further, the Potency result in [7], in experiment [8], in experiment [9], in experiment [10], in experiment [11] and in experiment [12] was “inactive” in each case. Also, the Potency entry in [17], in experiment [14], in experiment [15] and in [16] was “inactive” throughout.
`CC[C@H]1OC(=O)[C@H](C)[C@@H](O[C@H]2C[C@@](C)(OC)[C@@H](O)[C@H](C)O2)[C@H](C)[C@@H](O[C@@H]2O[C@H](C)C[C@H](N(C)C)[C@H]2O)[C@](C)(O)C[C@@H](C)/C(=N\OCOCCOC)[C@H](C)[C@@H](O)[C@]1(C)O`: the Potency entry in [1], in [2], in experiment [3], in experiment [4], in experiment [5] and in [6] was “inactive” each time. Further, the Potency entry in experiment [7], in [8], in experiment [9], in experiment [10], in [12] and in experiment [18] was “inactive” each time. Besides, the Potency result in experiment [17] and in experiment [14] was “inactive” each time. Besides, the Potency in [11] is 10.2 µM (active); in experiment [15] it was 5.09 µM (active); in [16], 8.07 µM (active).
